In article PMC5540273 (PLoS ONE, 2017):

Assays:
Conditions in all cases: concentration: 1 μM, replicates: in singlicate; n = 1
[1] = system: T1, ERK4
T1 construct: gene MAPK4

[2] = system: T2, ERK5
T2 construct: gene MAPK7

[3] = system: T3, ERK8
T3 construct: gene MAPK15

[4] = system: ERN1
[5] = system: T4, FAK
T4 construct: gene PTK2

[6] = system: FER
[7] = system: FES
[8] = system: FGFR1
[9] = system: FGFR2
[10] = system: FGFR3
[11] = system: FGFR4
[12] = system: FGR
[13] = system: FLT1
[14] = system: FLT3-autoinhibited
[15] = system: FLT3
[16] = system: FLT4
[17] = system: FRK
[18] = system: FYN
[19] = system: GAK
[20] = system: T5, GCN2(Kin.Dom.2,S808G)
T5 construct: gene EIF2AK4
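Note: KINOMEscan kinase panel screen.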

| SMILES | %Inh [1] | %Inh [2] | %Inh [3] | %Inh [4] | %Inh [5] | %Inh [6] | %Inh [7] | %Inh [8] | %Inh [9] | %Inh [10] | %Inh [11] | %Inh [12] | %Inh [13] | %Inh [14] | %Inh [15] | %Inh [16] | %Inh [17] | %Inh [18] | %Inh [19] | %Inh [20] |
| --- | --- | --- | --- | --- | --- | --- | --- | --- | --- | --- | --- | --- | --- | --- | --- | --- | --- | --- | --- | --- |
| COc1cc2ncnc(Nc3ccc(OCc4ccccc4Br)c(Cl)c3)c2cc1OC.Cl [GI261590] | 32% | 0% | 0% | 0% | 0% | 18% | 25% | 0% | 38% | 12% | 9% | 43% | 23% | 0% | 0% | 0% | 6% | 0% | 0% | 24% |
| FC(F)(F)c1ccc(-c2nn3ncccc3c2-c2ccnc(Nc3cccc(C(F)(F)F)c3)n2)cc1 [GW828205] | 0% | 0% | 0% | 0% | 9% | 2% | 7% | 33% | 100% | 8% | 3% | 58% | 12% | 0% | 0% | 8% | 0% | 0% | 0% | 0% |
| O=c1cc(N2CCOCC2)nc2n(Cc3cccc(Cl)c3)ccn12 [GSK2296823] | 7% | 0% | 38% | 0% | 0% | 3% | 0% | 0% | 14% | 24% | 5% | 15% | 19% | 14% | 0% | 1% | 7% | 0% | 2% | 0% |
| Cc1ccc(C)c(NC(=O)NCCNc2ccnc(Nc3ccc(F)cc3)n2)c1 [GSK1379878] | 17% | 98.4% | 0% | 0% | 0% | 17% | 0% | 0% | 14% | 0% | 0% | 4% | 24% | 0% | 0% | 0% | 0% | 0% | 0% | 0% |
| Nc1nc(-c2ccccn2)c(-c2ccnc3ccccc23)s1 [GW548057] | 31% | 4% | 0% | 14% | 0% | 8% | 0% | 0% | 0% | 16% | 0% | 9% | 34% | 0% | 0% | 0% | 0% | 11% | 47% | 0% |
| Clc1cc(Nc2ncnc3cc[nH]c23)ccc1OCc1ccccn1 | 27% | 13% | 6% | 47% | 8% | 1% | 22% | 5% | 8% | 17% | 4% | 24% | 0% | 5% | 7% | 0% | 15% | 0% | 3% | 0% |
| Nc1nccc2scc(-c3ccc4c(c3)CCN4C(=O)Cc3cc(F)ccc3F)c12 [GSK2587663] | 0% | 0% | 14% | 2% | 0% | 26% | 18% | 0% | 1% | 9% | 7% | 40% | 37% | 0% | 0% | 0% | 11% | 12% | 0% | 13% |
| CS(=O)(=O)CCNCc1ccc(-c2ccc3ncnc(Nc4ccc(OCc5ccccc5)c(Cl)c4)c3c2)o1.Cl [GW574783] | 0% | 0% | 15% | 0% | 11% | 14% | 0% | 0% | 0% | 12% | 0% | 9% | 26% | 0% | 11% | 0% | 0% | 14% | 0% | 16% |
| CNc1nccc(-c2c(-c3ccc(F)cc3)ncn2CCCN2CCOCC2)n1 [SB-222516] | 2% | 0% | 14% | 0% | 6% | 12% | 7% | 26% | 0% | 0% | 0% | 10% | 1% | 14% | 15% | 5% | 0% | 0% | 0% | 0% |
| CC(C)N1CCC(n2cnc(-c3ccc(F)cc3)c2-c2ccnc(N)n2)CC1 [SB-223132] | 0% | 0% | 4% | 0% | 16% | 8% | 0% | 22% | 10% | 21% | 0% | 16% | 0% | 0% | 0% | 0% | 1% | 0% | 2% | 0% |
| FC(F)(F)c1ccc(-c2cc(-c3c[nH]nc3-c3ccccn3)ccn2)cc1 [GW599550] | 0% | 0% | 0% | 0% | 0% | 32% | 0% | 5% | 0% | 4% | 0% | 14% | 20% | 0% | 0% | 17% | 0% | 38% | 46% | 0% |
| Cl.c1ccc(Cn2ncc3cc(Nc4ncnc5ccccc45)ccc32)cc1 [GW273749] | 35% | 0% | 0% | 34% | 0% | 13% | 0% | 0% | 0% | 0% | 5% | 31% | 17% | 7% | 0% | 8% | 0% | 36% | 23% | 0% |
| O=C(c1ccc(-c2cc(-c3c[nH]nc3-c3ccccn3)ccn2)cc1)N1CCCC1 [GW792479] | 0% | 23% | 0% | 0% | 47% | 0% | 5% | 3% | 1% | 3% | 0% | 17% | 18% | 0% | 8% | 0% | 0% | 5% | 33% | 0% |
| O=C(CCO)NCCn1ccc2ncnc(Nc3ccc(Oc4cccc(C(F)(F)F)c4)c(Cl)c3)c21 | 0% | 5% | 0% | 0% | 0% | 0% | 0% | 0% | 0% | 0% | 0% | 5% | 0% | 0% | 0% | 0% | 0% | 0% | 0% | 0% |
| Fc1cccc(COc2ccc(Nc3ncnc4nn5ccccc5c34)cc2Cl)c1 [GW689066] | 0% | 0% | 0% | 0% | 0% | 16% | 0% | 0% | 12% | 3% | 0% | 4% | 20% | 0% | 0% | 0% | 0% | 0% | 0% | 0% |
| Cl.Cl.c1ccc(-c2cc3ccncc3cc2OC2CCNCC2)cc1 [GSK1122999] | 8% | 0% | 0% | 0% | 0% | 36% | 0% | 0% | 0% | 11% | 30% | 23% | 28% | 0% | 4% | 22% | 0% | 44% | 12% | 11% |
| O=C(Nc1n[nH]c2nc(-c3ccco3)c(Br)cc12)c1ccc(CN2CCCC2)cc1.O=C(O)[C@H](O)[C@@H](O)C(=O)O [SB-742352] | 0% | 0% | 0% | 0% | 0% | 4% | 0% | 0% | 0% | 1% | 0% | 3% | 34% | 51% | 95% | 1% | 0% | 0% | 0% | 0% |
| COc1cc2c(Nc3cccc(NC(=O)c4ccccc4)c3)ncnc2cc1OCCCN1CCOCC1 [GSK223810] | 0% | 0% | 0% | 23% | 0% | 0% | 0% | 18% | 11% | 22% | 3% | 0% | 61% | 0% | 6% | 28% | 17% | 24% | 16% | 0% |
| O=C(Nc1ccccc1F)NC1CCN(c2ccnc(Nc3ccc(F)cc3)n2)C1 (stereo not shown) [GSK1379722] | 12% | 0% | 31% | 0% | 0% | 26% | 0% | 0% | 19% | 15% | 7% | 9% | 26% | 0% | 1% | 14% | 9% | 0% | 0% | 4% |
| CC(=O)Nc1n[nH]c2ncc(-c3ccccc3)cc12 [SB-548492] | 0% | 0% | 60% | 0% | 0% | 4% | 25% | 4% | 0% | 10% | 0% | 16% | 25% | 47% | 74% | 0% | 0% | 0% | 31% | 27% |
